HepG2 viability – qHTS for Inhibitors of TGF-b: Cytotox Counterscreen. Potency, µM (series often up to 46.1 µM), inactives show at the highest dose activity change, negative = cytotoxicity, most hits filed as cytotoxic. HepG2 CAGA-GFP viability, ATP luminescence, 18 h. actives 0.76% (n = 410,000). AID 588856, 2011
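HepG2 CAGA-GFP cells (1000/well, DMEM with 1% FBS) received compound, then TGF-beta at 500 pg/mL final, and were incubated 18 hours at 37 degrees C. Viability was read by CellTiter-Glo luminescence. Media-only wells were set as complete cell-killing and DMSO as no toxicity.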
ATXN viability – Viability Counterscreen for Primary qHTS for Inhibitors of ATXN expression | S2 cells (HEK-293 line with an ATXN2-luciferase reporter) viability, CellTiter-Fluor protease fluorescence, 24 h | Potency, µM (top dose mostly 56.7 µM), usual class: cytotoxic | actives 0.49% (n = 400,000) | AID 651635, 2014; further: nearly all actives have a fitted effect of over 40% in size
ATXN2 expr inh – Primary qHTS for Inhibitors of ATXN expression; AID 1745845, 2022; HEK-293 ATXN2-luciferase reporter, luminescence, 24 h; actives 0.72% (n = 360,000); Potency, µM (titrated, usually from 57 µM), for inactives: at the highest dose activity change, negative = inhibition, hits mostly inhibitors; further: on the % scale 0 is the no-effect control and ±100 the full control effect; nearly all actives have a fitted effect of over 55% in size
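qHTS (up to 57 uM final) was run with 24 h compound exposure of reporter cells at 37 °C. Each well was multiplexed: SteadyGlo luminescence measured ATXN2-luciferase expression after a fluorogenic Gly-Phe-AFC viability readout (25 uM final).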
TDP1 cell noCPT – qHTS for Inhibitors of human tyrosyl-DNA phosphodiesterase 1 (TDP1): qHTS in cells in absence of CPT. DT40 Tdp1-/- hTDP1 cells, no CPT, ATP luminescence, 48 h. Potency, µM (series often up to 46.2 µM), for inactives: at the highest dose activity change, negative = growth inhibition, actives largely listed as inhibitors. actives 15% (n = 420,000); further: on the % scale 0 is the no-effect control and ±100 the full control effect; nearly all actives have a fitted effect of over 55% in size
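Growth kinetics read by CellTiter-Glo luminescence after ≥48 hr at 37 °C. Cells: DT40 Tdp1-/- stably carrying human TDP1, 400 per well, compound exposure in the absence of CPT (DMSO vehicle).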
TGFb SMAD3 inh – qHTS for Inhibitors of TGF-b | HepG2 CAGA-GFP TGF-b/SMAD3 reporter, GFP fluorescence, 18 h; TGF-beta stimulated, 500 pg/mL final | Potency, µM (highest dose often 46.1 µM), for the others: top-dose activity, negative = inhibition, hits mostly inhibitors | actives 1.2% (n = 410,000); further: on the % scale 0 is the no-effect control and ±100 the full control effect; nearly all actives have a fitted effect of over 65% in size
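First, reporter cells (HEPG2 CAGA-GFP) rested 2 h at 37 degrees C. Next, compounds were pinned in and TGF-beta added to 500 pg/mL final. After 18 h, GFP was imaged per cell and summed per well.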
DT40 TDP1 CPT – qHTS for Inhibitors of human tyrosyl-DNA phosphodiesterase 1 (TDP1): qHTS in cells in presence of CPT | chicken DT40 Tdp1-/-;hTDP1 cells + 20 nM CPT, ATP luminescence, 48 h | Potency, µM (series often up to 46.2 µM), for inactives: at the highest dose activity change, negative = growth inhibition, hits mostly inhibitors | actives 12% (n = 420,000); further: on the % scale 0 is the no-effect control and ±100 the full control effect; nearly all actives have a fitted effect of over 55% in size
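Cell growth measured by CellTiter-Glo luminescence after a minimum 48 h, 37 C compound exposure with 20 nM CPT in Tdp1-knockout DT40 cells stably expressing hTDP1, seeded 400/well; qHTS titration format.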
Numbers without * were called inactive; ! = a repeat was not active; [ ] = another dose, or the depositor's remark. In the library only some 17% were active in any assay of this set; here they are far more common. The call rests on the fitted dose curve; in most records, active means well fitted curve in the direction sought with a large enough effect; inconclusive means small, poorly fitted or top-dose-only effect, or another doubt; inactive means no such curve, though single readings can be large; an effect the other way counts as inactive or inconclusive. Potency means the concentration at half of the fitted maximal effect.

What do the screens show for `Cc1c(O)c2c(c(C(=O)/C=C/c3ccccc3)c1O)OC(C)(C)C=C2`?
HepG2 viability: -45%; TDP1 cell noCPT: 11µM*; TGFb SMAD3 inh: 11µM*; DT40 TDP1 CPT: inconclusive

How did COC(=O)C1=C(C)OC(N)=C(C#N)C1c1c(C)nn(C)c1C (stereo not given) do in these assays?
HepG2 viability: 6%; ATXN viability: inconclusive; ATXN2 expr inh: 6%; TDP1 cell noCPT: 16%; TGFb SMAD3 inh: -3%; DT40 TDP1 CPT: 9%

What do the screens show for `O=C(Nc1ccnn1C1CCN(Cc2ccc(CO)o2)CC1)c1cccc(F)c1`?
HepG2 viability: 8%; ATXN viability: inactive; TDP1 cell noCPT: inconclusive; TGFb SMAD3 inh: -4%; DT40 TDP1 CPT: -5%

What do the screens show for `O=C(CN1C(=O)NC2(CCCC2)C1=O)OCCOc1ccc(Br)cc1`?
HepG2 viability: -2%; ATXN viability: inactive; ATXN2 expr inh: 1%; TDP1 cell noCPT: 18µM*; TGFb SMAD3 inh: -7%; DT40 TDP1 CPT: 15µM*

How did Cc1cc(Nc2ccccc2)nc(-c2ccccc2O)n1 do in these assays?
HepG2 viability: -2%; ATXN viability: inconclusive; ATXN2 expr inh: 17%; TDP1 cell noCPT: inconclusive; TGFb SMAD3 inh: inconclusive; DT40 TDP1 CPT: 16µM*

How did O=C(c1cn(-c2ccccc2)nc1-c1ccc(F)cc1)N1CCCCC1 do in these assays?
HepG2 viability: 0%; ATXN viability: inconclusive; ATXN2 expr inh: -11%; TDP1 cell noCPT: -25%; TGFb SMAD3 inh: 0%; DT40 TDP1 CPT: -25%

What do the screens show for `CCOC(=O)c1nc(Nc2cc(C)cc(C)c2)c2ccccc2n1`?
HepG2 viability: -31%; ATXN viability: inconclusive; ATXN2 expr inh: -19%; TDP1 cell noCPT: 21µM*; TGFb SMAD3 inh: inconclusive; DT40 TDP1 CPT: 18µM*

What do the screens show for `Cc1ccc(NC(=O)Cn2c(=O)n(CC3CCC(C(=O)NC(C)C)CC3)c(=O)c3sccc32)cc1` (stereo not given)?
HepG2 viability: -1%; ATXN viability: inactive; ATXN2 expr inh: 4%; TDP1 cell noCPT: inconclusive; TGFb SMAD3 inh: -5%; DT40 TDP1 CPT: inconclusive

What do the screens show for `COc1ccc(C(CC(=O)Nc2cccc(C)c2C)N2Cc3ccccc3C2=O)cc1` (stereo not given)?
HepG2 viability: -23%; TDP1 cell noCPT: 16µM*; TGFb SMAD3 inh: -10%; DT40 TDP1 CPT: 13µM*

What do the screens show for `Cc1ccc(C)c(-c2cc(C(=O)N/N=C/c3cccnc3)c3ccccc3n2)c1`?
HepG2 viability: -10%; ATXN viability: inactive; ATXN2 expr inh: -4%; TDP1 cell noCPT: inconclusive; TGFb SMAD3 inh: 73%; DT40 TDP1 CPT: inconclusive

Results for CCOC(=O)c1cc2c(=O)n3ccccc3nc2n(CCOC)c1=NC(=O)c1c(-c2c(F)cccc2Cl)noc1C ?
HepG2 viability: -4%; ATXN viability: inactive; ATXN2 expr inh: -22%; TDP1 cell noCPT: 18µM*!; TGFb SMAD3 inh: 20%; DT40 TDP1 CPT: inconclusive

Results for COc1ccc(CC(=O)Nc2ccccc2N2CCOCC2)cc1OC ?
HepG2 viability: -1%; ATXN viability: inactive; ATXN2 expr inh: -4%; TDP1 cell noCPT: -26%; TGFb SMAD3 inh: 2%; DT40 TDP1 CPT: 7%

Results for COc1ccc(-c2c(C)[nH]n3c(=O)c(Cc4ccccc4)c(C)nc23)cc1OC ?
HepG2 viability: -12%; ATXN viability: inactive; ATXN2 expr inh: -31%; TDP1 cell noCPT: 18µM*; TGFb SMAD3 inh: -6%; DT40 TDP1 CPT: inconclusive

Screens (PubChem BioAssay)
